# Source: PubChem (National Center for Advancing Translational Sciences (NCATS))
# Shown are actives, neighbours in structure and some others; about 2.4% of the full set was active somewhere.
# D2 PAM-1: Beta-Arrestin HTS for Positive Allosteric Modulators of the Human D2 Dopamine Receptor: Potentiators; D(2) dopamine receptor (Homo sapiens), P14416; DiscoveRx D2 beta-arrestin cells, luminescence, 90 min; 100% = 57 uM dopamine signal; potentiation, % (test concentration not listed); 360,000 tested, 0.23% active; in the data active = potentiation above about 50%; inconclusive = mostly about 30% to 49%
# Target sequence (P14416 whole entry, looked up): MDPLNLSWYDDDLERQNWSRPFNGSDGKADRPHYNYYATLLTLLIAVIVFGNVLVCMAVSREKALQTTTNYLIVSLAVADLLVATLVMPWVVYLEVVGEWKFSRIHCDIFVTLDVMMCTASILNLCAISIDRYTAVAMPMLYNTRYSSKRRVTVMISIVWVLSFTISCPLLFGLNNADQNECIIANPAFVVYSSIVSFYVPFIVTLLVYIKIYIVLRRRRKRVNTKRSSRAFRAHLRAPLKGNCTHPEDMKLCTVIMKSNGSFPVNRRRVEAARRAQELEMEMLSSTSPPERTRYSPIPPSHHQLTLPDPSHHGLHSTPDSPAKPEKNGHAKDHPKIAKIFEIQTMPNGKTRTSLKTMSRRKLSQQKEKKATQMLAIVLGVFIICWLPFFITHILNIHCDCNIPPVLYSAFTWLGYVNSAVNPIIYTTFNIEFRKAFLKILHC
#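 PathHunter beta-arrestin assay in DiscoveRx D2 cells. Compounds were added with an EC20 of dopamine (50 nM final) for 90 min at 37 deg C. Luminescence was read 1 h after detection reagent, with 57 uM dopamine as the EC100 control.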
# D2 antagonist: HTS Assay for Allosteric Antagonists of the Human D2 Dopamine Receptor: Primary Screen for Antagonists; HEK293 TREx D2 cells, calcium flux, dopamine EC80; AID 485344, 2010; D(2) dopamine receptor (Homo sapiens), P14416; 340,000 tested, 2% active; inhibition, % at 10 µM; in the data active = inhibition above about 30%; inactive = below that, where a call was filed; also: 0% is about no effect
#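 Antagonism is scored as inhibition of an EC80 dopamine-evoked calcium signal in a force-coupled, tetracycline-inducible HEK293 T-REx D2 line, with compound present 180 s before agonist.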
# D2 ag-1: HTS Assay for Allosteric Agonists of the Human D2 Dopamine Receptor: Primary Screen for Agonists. D(2) dopamine receptor (Homo sapiens), P14416. activation, % at 2 µM. 340,000 tested, 0.53% active. HEK293 T-REx D2 cells, calcium flux agonist mode;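 active = activation over 3 SD above normal in the single-dose calcium agonist read, cut at about 30% in these data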; also: 0% is about no effect
#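 Agonism is scored from calcium flux in a force-coupled, inducible HEK293 cell line expressing D2, read kinetically for 180 s after compound addition against dopamine controls.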
# D2 PAM-2: HTS Assay for Positive Allosteric Modulators of the Human D2 Dopamine Receptor: Primary Screen for Potentiators; D(2) dopamine receptor (Homo sapiens), P14416; HEK293 T-REx D2, calcium flux, EC20 dopamine potentiation; potentiation, % at 10 µM; 340,000 tested, 0.34% active; AID 485347, 2010;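 active = potentiation over 3 SD above the plate norm, cut at about 30% in these data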; also: 0% is about no effect
#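 Primary screen. Calcium kinetics in induced HEK293 T-REx D2 cells: compound pre-addition 180 s, EC20 dopamine, 180 s more.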
# B2AR arrestin: qHTS assay of beta-arrestin-biased ligands of beta2-adrenergic receptor; Beta-2 adrenergic receptor (Homo sapiens), P07550; beta-arrestin recruitment to beta2AR, cell-based reporter; Potency, µM (titrated, usually from 46.1 µM), without a hit: at the top dose activation, actives largely listed as activators; 330,000 tested, 0.02% active;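 also: potency is read from the fitted curve at half-maximal effect; 0% = DMSO controls and full agonism = EC100 isoproterenol or metaproterenol; nearly all actives have a fitted effect of over 65% in size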
# D2 ag-2: Beta-Arrestin HTS for Positive Allosteric Modulators of the Human D2 Dopamine Receptor: Agonists; D(2) dopamine receptor (Homo sapiens), P14416; DiscoveRx PathHunter D2 beta-arrestin, luminescence, 90 min; 100% = 57 uM dopamine signal; activation, % (concentration not given with the values); 360,000 tested, 0.084% active; AID 624465, 2012; in the data active = activation above about 40%; inconclusive = between about 15% and that limit
#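 DiscoveRx PathHunter D2 beta-arrestin cells (2,100/well) attached overnight, then compound-stimulated 90 min at 37 C in HBSS/10 mM HEPES/0.1% Tween-20 buffer; beta-galactosidase complementation read by luminescence after 1 h at ambient temperature. Dopamine 57 uM final (EC100) as control.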
# D3 arrestin ag: qHTS of D3 Dopamine Receptor Agonist: D3 Dopamine Receptor B-arrestin Agonist Confirmatory Assay | shares compounds with D2 ag-1 | DiscoveRx D3 beta-arrestin cells, luminescence, 90 min | Potency, µM (titrated, usually from 76.9 µM), without a hit: at the top dose activation, most hits filed as activators | 2,300 tested, 4% active | AID 720506, 2013;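 also: potency is read from the fitted curve at half-maximal effect; 100% = dopamine control response; nearly all actives have a fitted effect of over 70% in size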
# D2 ag-3: qHTS of D3 Dopamine Receptor Agonist: D2 Dopamine Receptor B-arrestin Agonist Counterscreen. shares compounds with D2 ag-1. DiscoveRx PathHunter D2 beta-arrestin, luminescence, 90 min; response scale: percent relative to full dopamine signal. Potency, µM (top dose mostly 76.9 µM), for the others: at the top dose activation, most hits filed as activators. 2,300 tested, 5.9% active. AID 720507, 2013; also: potency is read from the fitted curve at half-maximal effect; % of control where 0% means no effect; nearly all actives have a fitted effect of over 70% in size
# Starred values were filed as active, the others as inactive; ? = inconclusive; · = not tested or not shown; ! = not confirmed by another sample. Unless noted, calls follow the shape of the dose curve; as a rule, active = well fitted activation curve with a large enough effect; inconclusive = small, poorly fitted or top-dose-only effect; inactive = flat fitted curve, though single readings scatter.
SMILES,D2 PAM-1,D2 antagonist,D2 ag-1,D2 PAM-2,B2AR arrestin,D2 ag-2,D3 arrestin ag,D2 ag-3
Cc1cc(N2CCN(C3CCCC3)CC2)n2ncc(-c3ccccc3)c2n1,·,8.8,0.3,-1.1,-0.5%,·,·,·
CCCCC(CC)CNC(=O)CN1C(=O)CSc2ccc(S(=O)(=O)N3CCOCC3)cc21 (centres undefined),·,·,0.5,-9.1,·,·,·,·
O=C(COc1ccccc1)NCCS(=O)(=O)N1CCN(c2ccccc2)CC1,2.3,77.4*,27.9,4.7,-2.7%,?,18.2%,?
Cn1nnnc1SCCNCc1ccc(F)cc1,·,·,-0.3,9.2,·,·,·,·
Cc1ccc(S(=O)(=O)Nc2ccc3c(c2)nc(CCN2CCN(c4ccccn4)CC2)n3C)cc1,-25.4,51.2*,0.0,-6.5,-0.4%,6.5,8.2%,25.4%
CCN(Cc1ccncc1)C(=O)c1ccccc1NS(=O)(=O)c1ccc(Br)cc1,-12.2,·,·,-4.0,-0.3%,-4.1,0.3%,1.0%
CCOC(=O)c1cnc2c(C)c(Cl)ccc2c1NCCCN1CCOCC1,-12.7,-7.0,-1.0,2.1,-1.3%,-6.0,·,·
COc1ccc(C2(NC(C)=O)CCN(C(=O)CCC(=O)O)CC2)cc1,-1.1,-0.9,50.8*,-10.5,0.6%,0.5,-7.5%,-2.1%
c1ccc(-c2ccc(CN3CCN(c4ncccn4)CC3)cc2)cc1,28.7,117.9*,78.8*,-32.1,0.1%,?,?,?
CCN1C(=O)CC(Sc2ccccc2C(=O)O)C1=O (centres undefined),3.6,-4.1,-0.6,0.6,-0.4%,14.7,·,·
COC(=O)C(Cc1ccccc1)NS(=O)(=O)c1ccccc1Br (centres undefined),-2.9,-27.3,1.5,-5.5,-0.8%,-0.1,·,·
O=C(O)C1CCCC2CN3CCc4c([nH]c5ccccc45)C3C(O)C21 (centres undefined),-14.8,57.1*,25.9,-11.9,-0.9%,?,-0.7%,?
O=C(O)[C@@H]1[C@H]2C[C@H]3c4[nH]c5ccccc5c4CCN3C[C@@H]2CC[C@@H]1O,-28.9,68.0*,40.9*,-12.9,-0.1%,-0.4,7.7%,?
CCn1c(SCC(=O)N2c3ccccc3CCc3ccccc32)nnc1-c1ccc(OC)cc1,-9.4,5.8,-0.2,3.6,9.3%,-3.6,·,·
Cc1cccc(OCC(=O)OC(C)C(=O)Nc2ccc(Cl)cn2)c1 (centres undefined),0.0,-1.0,-0.8,4.0,-0.4%,-4.7,·,·
COCc1[nH][nH]c(=O)c1C=Nc1ccc(Cl)cc1,2.8,-4.6,0.1,-2.3,0.0%,-3.3,·,·
O=C(c1ccco1)N1CCN(Cc2ccccc2Br)CC1,?,78.5*,75.6*,-30.6,0.2%,?,?,50.1µM*
Cc1cc(NC(=O)COc2coc(CN3CCN(c4ccc(F)cc4)CC3)cc2=O)no1,-6.6,-5.6,-0.9,1.7,-0.3%,-1.2,·,·
O=C(COc1ccc2oc(-c3ccccc3)cc(=O)c2c1)Nc1ccccc1,-3.8,-12.7,21.3,-16.4,-0.1%,0.5,12.6%,1.2%
O=C1CCN(CCCc2ccccc2)CCN1[C@H](CO)c1ccccc1,-15.5,22.6,0.0,7.7,-1.2%,0.1,?,19.6%
CCC(=O)N1CCc2cc(S(=O)(=O)CCC(=O)Nc3cccc(C)n3)ccc21,0.2,-15.4,34.5*,-13.9,0.4%,1.7,-0.2%,0.9%
O=C(C1CCN(c2ncnc3c2nc2n3CCCCC2)CC1)N1CCN(c2ccccc2F)CC1,-3.4,5.3,27.7,-12.2,-1.1%,6.2,?,16.4%
O=C(O)c1ccccc1SC1CC(=O)N(c2cccc3ccccc23)C1=O (centres undefined),-2.0,-7.6,40.7*,-22.6,-0.2%,-1.3,-2.5%,-3.7%
O=C(NCCN1CCN(c2ccccc2)CC1)c1ccccc1F,-17.1,72.2*,79.3*,-28.2,-0.5%,?,?,14.9%
Cc1cc(NC(=O)c2ccco2)ccc1-n1cnnn1,4.5,·,·,·,-0.4%,-1.1,-0.2%,-0.9%
SMILES,D2 PAM-1,D2 antagonist,D2 ag-1,D2 PAM-2,B2AR arrestin,D2 ag-2,D3 arrestin ag,D2 ag-3
O=c1oc2ccc3ccccc3c2cc1-c1nnc(-c2ccccc2)o1,-2.5,2.4,0.7,-21.3,4.7%,1.5,·,·
Cc1cccc2cc(CN(CCCN(C)C)C(=S)NCCc3ccccc3)c(=O)[nH]c12,-24.8,-16.6,3.6,-11.5,0.3%,-5.6,·,·
O=C1CCC2CN3CCc4c([nH]c5ccccc45)C3CC2C1 (centres undefined),-14.1,·,·,·,·,2.2,·,·
O=C(COc1coc(CN2CCN(c3ccccc3)CC2)cc1=O)Nc1ccccc1,-31.1,26.4,45.7*,-5.7,0.4%,9.3,11.5%,17.5%
CCc1ccccc1NC(=O)CCCN1C(=O)c2cccnc2C1=O,-6.1,-14.2,41.1*,-16.5,5.2%,-0.4,-5.5%,-4.5%
COC(=O)c1ccc(C(=O)OC)c(NC(=S)N2CCN(c3ccccn3)CC2)c1,1.3,14.7,50.9*,-8.3,0.7%,0.7,6.3%,1.9%
Cc1ccc(S(=O)(=O)N(C)c2ccc(OCC(=O)Nc3nnc(C4CC4)s3)cc2)cc1,-0.2,1.6,1.1,4.8,0.0%,-0.1,·,·
c1cnc(N2CCN(Cc3ccc4c(c3)OCO4)CC2)nc1,62.4*!,88.5*,80.4*,-26.1,-1.2%,40.5*!,?,0.0501µM*
COC(=O)c1ccc(CN2CCC(CO)(CCOc3ccccc3)CC2)cc1,-4.7,·,·,-25.1,4.0%,-7.3,·,·
COc1ccccc1N1CCN(CC(=O)Nc2nc(C)c(C(=O)N(C)C)s2)CC1,-19.3,12.1,0.2,-5.7,0.2%,3.4,-6.6%,-4.6%
CC(C)CC(NC(N)=O)C(=O)OCC(=O)NC(=O)NC1CCCC1 (centres undefined),-13.4,-13.8,-0.7,-1.4,0.0%,1.0,·,·
Cc1oc(-c2ccccc2F)nc1CN1CCC(C(=O)NCc2cccs2)CC1,-2.4,-6.5,52.2*,-15.0,1.1%,1.0,-3.6%,8.1%
Cc1cccc(OCCCC(=O)NNC(=O)CCN2CCN(c3ccccc3)CC2)c1,-33.2,9.3,59.2*,-24.3,0.4%,-1.5,?,29.0%
